# Measurements taken from publication PMC5540273 (PLoS ONE, 2017).
# Tests used:
# Settings in all cases: concentration: 1 μM, replicates: in singlicate; n = 1
# RIPK2 = test system: RIPK2
# RIPK4 = test system: RIPK4
# RIPK5 = test system: RIPK5
# ROCK1 = test system: ROCK1
# ROCK2 = test system: ROCK2
# ROS1 = test system: ROS1
# [1] = test system: RPS6KA4(Kin.Dom.1-N-terminal)
# [2] = test system: RPS6KA4(Kin.Dom.2-C-terminal)
# [3] = test system: RPS6KA5(Kin.Dom.1-N-terminal)
# [4] = test system: RPS6KA5(Kin.Dom.2-C-terminal)
# [5] = test system: T1, RSK1(Kin.Dom.1-N-terminal)
# T1 construct: gene RPS6KA1
# [6] = test system: T2, RSK1(Kin.Dom.2-C-terminal)
# T2 construct: gene RPS6KA1
# [7] = test system: T3, RSK2(Kin.Dom.1-N-terminal)
# T3 construct: gene RPS6KA3
# [8] = test system: T4, RSK2(Kin.Dom.2-C-terminal)
# T4 construct: gene RPS6KA3
# [9] = test system: T5, RSK3(Kin.Dom.1-N-terminal)
# T5 construct: gene RPS6KA2
# [10] = test system: T6, RSK3(Kin.Dom.2-C-terminal)
# T6 construct: gene RPS6KA2
# [11] = test system: T7, RSK4(Kin.Dom.1-N-terminal)
# T7 construct: gene RPS6KA6
# [12] = test system: T8, RSK4(Kin.Dom.2-C-terminal)
# T8 construct: gene RPS6KA6
# S6K1 = test system: S6K1
# SBK1 = test system: SBK1
# 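Note: KINOMEscan kinase panel screen.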
SMILES,%Inh (RIPK2) [%],%Inh (RIPK4) [%],%Inh (RIPK5) [%],%Inh (ROCK1) [%],%Inh (ROCK2) [%],%Inh (ROS1) [%],%Inh [1] [%],%Inh [2] [%],%Inh [3] [%],%Inh [4] [%],%Inh [5] [%],%Inh [6] [%],%Inh [7] [%],%Inh [8] [%],%Inh [9] [%],%Inh [10] [%],%Inh [11] [%],%Inh [12] [%],%Inh (S6K1) [%],%Inh (SBK1) [%]
COc1cc2ncn(-c3cc(OCc4ccncc4)c(C(N)=O)s3)c2cc1OC [GSK336313],13,22,1,0,0,28,19,0,4,4,25,0,6,0,0,0,0,0,0,24
CN1C(=O)C(Nc2cc(Cl)c(O)c(Cl)c2)=C(c2ccc(Cl)cc2)C1=O [SB-404321],0,32,0,6,0,0,0,0,0,0,0,0,5,0,0,9,0,0,17,0
O=C1NC(=O)C(c2ccccc2)=C1Nc1cccc(O)c1 [SB-390534],8,1,26,0,0,24,0,7,0,0,19,0,24,0,0,0,14,7,11,27
COc1cc(Nc2nccc(N3CCC(NC(=O)C(C)c4ccc(Cl)cc4)C3)n2)cc(OC)c1OC (centres unmarked) [GSK1379757],0,0,16,0,0,31,0,0,0,0,21,0,2,1,0,0,0,5,0,12
COc1cccc(-n2cnc3c(N)ncnc32)c1 [SKF-97416],1,43,18,66,60,0,19,7,0,0,8,13,39,34,0,8,40,7,1,29
COc1cc2ncn(-c3cc(OCc4ccc(S(C)(=O)=O)cc4)c(C(N)=O)s3)c2cc1OC [GW869979],0,35,3,45,32,0,0,38,0,14,1,0,26,0,0,7,27,6,19,37
O=C(Nc1n[nH]c2cc(-c3ccccc3F)ccc12)C1CC1 [SB-733371],11,13,0,0,0,4,0,0,0,0,32,0,34,0,0,0,0,0,0,17
O=C(NCCNc1ccnc(Nc2ccc(F)cc2)n1)Nc1ccc2c(c1)OCO2 [GSK1379882],0,11,0,0,0,0,0,0,9,10,15,22,14,30,0,0,0,12,0,6
COC(=O)c1c(-c2ccccc2)c2cc(C)ccc2c(=O)n1Cc1ccccc1,0,0,0,0,0,0,0,0,10,0,0,20,0,0,15,15,0,22,0,0
COc1cccc(C2=C(Nc3cccc(C(=O)O)c3)C(=O)NC2=O)c1 [SB-390770],7,0,0,25,7,32,0,0,32,0,0,0,4,15,8,0,20,10,6,18
COc1ccc(-c2cc3c(C)nc(N)nc3n([C@H]3CC[C@H](O)CC3)c2=O)cn1,0,0,0,0,0,0,5,0,0,0,6,0,0,0,0,0,0,0,0,0
O=C(NCc1cccs1)c1cc(C(=O)c2c(Cl)cccc2Cl)c[nH]1 [GW823670],8,0,0,45,0,0,22,0,0,15,16,13,2,0,0,18,0,0,7,0
COc1ccc(-c2coc3ccc(-c4nnc(SCc5cccc(C#N)c5)o4)cc23)cc1,12,16,12,0,24,18,0,13,29,0,16,24,9,0,16,18,26,24,2,0
Nc1ncnc2c1ncn2-c1cccc(F)c1 [SKF-97560],100,29,26,38,28,4,0,45,0,3,31,0,23,0,9,0,21,0,36,25
Nc1n[nH]c2nnc(-c3ccccc3)c(-c3ccccc3)c12 [GW554060],0,0,0,31,31,14,10,0,12,0,0,1,4,29,4,0,10,8,0,13
Cc1ccc(-c2ccc3c(ccc4sc5c(c43)NC[C@@H](C)N=C5N(C)C)n2)cn1,0,0,0,0,0,0,0,0,0,0,0,0,0,0,0,0,0,0,0,0
